Measured values reported in the supplement of paper PMC6555819.

system: RARa:RXR (NR concentration 270 nM, RXRa partner concentration 90 nM); assay: PBM binding z-score (relative to random genomic background probes); higher = stronger binding; sequences stand for … in GC…GCGATTGACAGCGTAGAATGAAGG
Method in brief: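 Ligand-free nuclear receptor dimers were bound for 1 h to custom Agilent 4×180K protein-binding microarrays. Detection used antibodies against each partner (one per run). Binding z-scores rest on regression-normalized fluorescence, with random background probes as the reference.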

Row | Sequence | PBM binding z-score
1 | CCTTTCGGGTCAAGGTTATAGCACGGGTGGTACG | 4.51
2 | GGAACGAGGGCAAAGCTGATAGCATCTGTCGACG | 0.0386
3 | TAGCCTAGGTCATTGGGGCAGTATAGTACGCATC | 2.52
4 | ATCTCTAGGTAAGAGTCAGTTCAGTGAAGAACGC | 0.349
5 | AGAATGAGGTTAAGATCAGGCAAACAGAATACAT | 2.09
6 | TTACGAAGGTGAAGGTCGTTGATCCCTCTGTAGA | 1.68
7 | AGAATTAGGTTATTAAGATCAGGGAATTGCGGTC | 0.229
8 | GGAACGAGGGCATTCCAGTTGATAGCATGGCGAT | 0.917
9 | TCTTGTAGTTCAAAGGTTAAGAAAGCCGAAGCCT | 6.25
10 | AATACAGGGTCACTAGGCCAGCGTAGGTACGAAT | 3.54
11 | CCTACTGGGCCATCAGCTCATTGATATCAACGTT | -0.689
12 | TAGCCTAGGTCATTCAGGGGCCAGTATTGAAAGC | 3.99
13 | TCTTGTAGATCAAAGGTTAGGAAAGCCGAAGCCT | 2.02
14 | GCGACTGAGGCATCAGCAGGTTACCATAACTTAA | 0.102
15 | ACACCAAGGTGATCGTGAGGTCGTTGATACTAAC | 2.18
16 | TAGCCTAGGTCATGGGCCAGTCTACCACGCGAAC | 2.52
17 | CGGCAAAGTTCAACTAAGGTAACGTAAAGCACGC | 3.93
18 | CGTCCAAGGTCAGAAAGGTCAGTGAATGCCGAGT | 5.92
